Test results as given in PubChem BioAssay (Tox21).
Records with an inconclusive call do not appear. A call without a number means that no potency is given here. A number with no mark means an inactive call. Calls of active or inactive are those of the source. Unless noted, calls come from the whole dose curve; as a rule, active = well fitted curve in the direction sought with a large enough effect in the repeat runs; inconclusive = weak or mixed curves; inactive = no such curve, though single readings can be large; an effect the other way counts as inactive or inconclusive.

What was measured:
[1] = target: Luciferin 4-monooxygenase (Photinus pyralis) (UniProt P08659); assay: qHTS assay to identify small molecule inhibitors of firefly luciferase (AID 1224835); note: nearly all actives have a fitted effect of over 25% in size; note: potency is the fitted concentration of half-maximal effect
Sequence of Luciferin 4-monooxygenase (Photinus pyralis) (P08659 whole entry, looked up): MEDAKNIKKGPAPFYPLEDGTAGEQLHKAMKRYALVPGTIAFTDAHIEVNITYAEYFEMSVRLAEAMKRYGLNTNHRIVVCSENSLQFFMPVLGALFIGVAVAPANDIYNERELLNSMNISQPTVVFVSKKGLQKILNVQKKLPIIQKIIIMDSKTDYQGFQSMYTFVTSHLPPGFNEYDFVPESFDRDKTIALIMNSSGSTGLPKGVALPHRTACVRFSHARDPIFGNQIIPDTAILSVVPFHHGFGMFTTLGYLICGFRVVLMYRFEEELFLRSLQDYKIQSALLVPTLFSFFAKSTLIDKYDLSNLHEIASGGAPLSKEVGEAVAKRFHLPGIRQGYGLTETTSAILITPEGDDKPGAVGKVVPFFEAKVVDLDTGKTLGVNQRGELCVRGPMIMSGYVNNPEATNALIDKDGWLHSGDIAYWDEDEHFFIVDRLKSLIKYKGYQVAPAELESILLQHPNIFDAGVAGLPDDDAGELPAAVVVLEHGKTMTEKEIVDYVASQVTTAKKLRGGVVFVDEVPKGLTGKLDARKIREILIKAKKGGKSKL
How it was run: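 Biochemical qHTS: compounds run as interplate titrations against purified firefly enzyme, with D-luciferin and ATP each at its KM concentration. Light output recorded by CCD imaging.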

[2] = qHTS assay to identify small molecule agonists of the constitutive androstane receptor (CAR) signaling pathway - cell viability counter screen (AID 1224836); note: nearly all actives have a fitted effect of over 45% in size; note: potency is the fitted concentration of half-maximal effect
How it was run: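 Counter screen multiplexed with the CAR reporter readout: HepG2 cells co-transfected with hCAR and the CYP2B6-2.2kb construct receive a 15-concentration compound series and 0.75 uM PK11195 (final), then CellTiter-Fluor fluorescence is read after 23 h.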

[3] = qHTS assay to identify small molecule antagonists of the constitutive androstane receptor (CAR) signaling pathway - cell viability counter screen (AID 1224837); note: nearly all actives have a fitted effect of over 45% in size; note: potency is the fitted concentration of half-maximal effect
How it was run: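 Using CellTiter-Fluor, viability is scored in HepG2 cells stably carrying hCAR and a 2.2kb CYP2B6 reporter after 23 hr compound exposure across 15 concentrations, with CITCO present at 50 nM.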

[4] = target: Nuclear receptor subfamily 1 group I member 3 (Homo sapiens) (UniProt Q14994); assay: qHTS assay to identify small molecule antagonists of the constitutive androstane receptor (CAR) signaling pathway (AID 1224838);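 note: HepG2 cells stably expressing hCAR with CYP2B6 luciferase reporter stimulated by CITCO; nearly all actives have a fitted effect of over 40% in size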; note: potency is the fitted concentration of half-maximal effect
Sequence of Nuclear receptor subfamily 1 group I member 3 (Homo sapiens) (Q14994 whole entry, looked up): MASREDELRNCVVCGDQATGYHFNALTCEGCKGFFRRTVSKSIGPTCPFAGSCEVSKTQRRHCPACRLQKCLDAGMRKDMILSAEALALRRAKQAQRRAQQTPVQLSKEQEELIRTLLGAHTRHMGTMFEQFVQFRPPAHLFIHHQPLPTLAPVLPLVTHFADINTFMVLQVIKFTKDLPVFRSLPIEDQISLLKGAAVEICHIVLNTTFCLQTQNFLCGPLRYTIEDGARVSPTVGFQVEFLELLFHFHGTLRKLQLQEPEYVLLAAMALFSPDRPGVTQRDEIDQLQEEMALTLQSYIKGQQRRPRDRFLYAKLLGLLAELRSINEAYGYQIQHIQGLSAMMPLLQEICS
How it was run: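 Reporter luminescence was quantified after 24 h exposure of hCAR/CYP2B6-2.2kb double-stable HepG2 cells to compounds at 15 concentrations in the presence of 50 nM CITCO final.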

[5] = target: Nuclear receptor subfamily 1 group I member 3 (Homo sapiens) (UniProt Q14994); assay: qHTS assay to identify small molecule agonists of the constitutive androstane receptor (CAR) signaling pathway (AID 1224839); note: nearly all actives have a fitted effect of over 15% in size; note: potency is the fitted concentration of half-maximal effect
How it was run: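 A 15-concentration quantitative screen uses HepG2 cells co-transfected stably with human CAR and CYP2B6-2.2kb reporter. Treatment lasts 24 h with 0.75 uM PK11195 final present; ONE-Glo luminescence is the signal.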

[6] = qHTS assay to identify small molecule antagonists of the estrogen related receptor signaling pathway with the pleiotropic PPARgamma coactivator (PGC) from Tox21 10K library - cell viability counter screen (AID 1224840; active = well fitted cell-killing curve with a large enough effect in the repeat runs, not every such curve was filed as active; note: nearly all actives have a fitted effect of over 40% in size)
How it was run: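 Here the PGC/ERR cells serve as a cytotoxicity control: they are exposed to compounds for 17.5 hours at 37 C, and live-cell signal is quantified using CellTiter-Fluor fluorescence.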

[7] = qHTS assay to identify small molecule antagonists of the estrogen related receptor signaling pathway with the pleiotropic PPARgamma coactivator (PGC) from Tox21 10K library (AID 1224841; call rule not given here; note: actives are mostly falling curves and most rising ones were filed inactive; nearly all actives have a fitted effect of over 50% in size; note: potency is the fitted concentration of half-maximal effect)
How it was run: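 Each well held 2,000 PGC/ERR cells, pre-incubated six hours (37 C, 5% CO2). Test substances in DMSO were added by pin tool and left for 18 h at 37 C before luciferase detection by One-Glo.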

[8] = qHTS assay to identify small molecule agonists of the estrogen related receptor signaling pathway with the pleiotropic PPARgamma coactivator (PGC) from Tox21 10K library (AID 1224842); note: nearly all actives have a fitted effect of over 15% in size
How it was run: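 PGC/ERR reporter cell line, 2,000 cells per well, incubated 6 h at 37 C before 23 nL compound in DMSO was added. After 18 h at 37 C, One-Glo luminescence read following 30 min at room temperature.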

[9] = qHTS assay to identify small molecule antagonists of the estrogen related receptor (ERR) signaling pathway from Tox21 library - cell viability counter screen (AID 1224834); note: nearly all actives have a fitted effect of over 30% in size
How it was run: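 CellTiter-Fluor fluorescence measured; ERR cells; 17.5 h compound incubation at 37 C; 30 min reagent step.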

Row | SMILES | Potency [1] | Potency [2] | Potency [3] | Potency [4] | Potency [5] | Potency [6] | Potency [7] | Potency [8] | Potency [9]
1 | O=C(CCCN1CCC(O)(c2ccc(Br)cc2)CC1)c1ccc(F)cc1 | inactive | inactive | inactive | 33.5 µM (active) | inactive | inactive | – | – | –
2 | O=C(O)C(Cc1cc(I)c(O)c(I)c1)c1ccccc1 (stereo unspecified) | – | inactive | inactive | inactive | inactive | inactive | – | – | –
3 | O=C(N[C@@H](c1ccccc1)[C@@H]1CCCCN1)c1cccc(C(F)(F)F)c1Cl | inactive | 61.1 µM (active) | 61.1 µM (active) | 48.6 µM (active) | inactive | – | – | – | –
4 | CCOc1cc(N)c(Cl)cc1C(=O)NCC1CN(Cc2ccc(F)cc2)CCO1 (stereo unspecified) | inactive | inactive | inactive | – | – | inactive | – | – | –
5 | CCCOC(=O)c1ccc(N)cc1 | – | inactive | inactive | inactive | – | inactive | inactive | inactive | –
6 | COC(=O)CC(=O)C(C)(C)C | – | inactive | – | – | – | inactive | – | – | inactive
7 | O=C(OCCOCCO)c1ccccc1Nc1cccc(C(F)(F)F)c1 | inactive | inactive | – | inactive | inactive | – | – | – | –
8 | CC1C2CC(CC2C2CCCC(O)C2)C1(C)C (stereo unspecified) | inactive | inactive | inactive | – | – | – | – | – | –
9 | CCc1c2c(nc3ccc(OC(=O)N4CCC(N5CCCCC5)CC4)cc13)-c1cc3c(c(=O)n1C2)COC(=O)[C@]3(O)CC | inactive | inactive | inactive | – | inactive | inactive | – | – | –
10 | Cc1ccc(S(=O)(=O)NC2CCCCC2)cc1 | inactive | inactive | inactive | – | inactive | inactive | inactive | inactive | –
11 | COc1ccc([C@@H]2Sc3ccccc3NC(=O)[C@@H]2O)cc1 | inactive | inactive | – | – | inactive | inactive | – | inactive | –
12 | O=C(CCCCCCC(=O)Nc1ccccc1)NO | inactive | – | – | – | inactive | inactive | – | – | –
13 | NC(=O)N(O)[C@@H]1COc2cc(OCc3ccccc3)ccc21 | 1.12 µM (active) | inactive | inactive | inactive | 0.193 µM (active) | – | – | – | –
14 | CC1=NN(c2ccc(C(=O)O)cc2)C(=O)C1 | – | inactive | inactive | inactive | – | inactive | – | – | –
15 | CCOC(=O)CC(=O)C(=O)OCC | inactive | – | – | – | inactive | inactive | 54.5 µM (active) | inactive | –
16 | CCOC(=O)N1CCC(n2c(=O)[nH]c3cc(Cl)ccc32)CC1 | inactive | inactive | – | – | inactive | – | – | – | –
17 | Cc1cc(O)c2c(O)c3c(O)cccc3cc2c1 | – | inactive | inactive | – | 29.8 µM (active) | inactive | – | inactive | –

Row | SMILES | Potency [1] | Potency [2] | Potency [3] | Potency [4] | Potency [5] | Potency [6] | Potency [7] | Potency [8] | Potency [9]
18 | CCC(=O)Oc1ccc(/C(CC)=C(\CC)c2ccc(OC(=O)CC)cc2)cc1 | – | inactive | inactive | – | – | inactive | – | inactive | –
19 | Cc1c(C(=O)NN2CCCCC2)nn(-c2ccc(Cl)cc2Cl)c1-c1ccc(Cl)cc1 | inactive | inactive | inactive | 23.7 µM (active) | inactive | inactive | – | – | –
20 | CO[C@@]12[C@H](COC(N)=O)C3=C(C(=O)C(C)=C(N)C3=O)N1C[C@@H]1N[C@@H]12 | inactive | 9.44 µM (active) | 9.44 µM (active) | 0.75 µM (active) | inactive | – | 23.7 µM (active) | inactive | –
21 | CC(=O)[C@H]1CC[C@H]2[C@@H]3C=CC4=CC(=O)CC[C@@]4(C)[C@@H]3CC[C@]12C | inactive | inactive | inactive | – | inactive | – | – | – | –
22 | N#C/C(=C1/SC[C@@H](c2ccc(Cl)cc2Cl)S1)n1ccnc1 | inactive | inactive | inactive | inactive | – | inactive | 23.7 µM (active) | inactive | –
23 | Cc1occc1C(=O)Nc1ccc(C(=O)N2CCC(F)(F)/C(=C\C(=O)N3CCC(N4CCCCC4)CC3)c3ccccc32)cc1 | inactive | inactive | inactive | inactive | inactive | – | – | inactive | –
24 | Nc1ccc(Cl)cc1[N+](=O)[O-] | – | inactive | inactive | – | – | inactive | inactive | – | –
25 | Cc1nccn1-c1ccc(Sc2cccc(C3(C(N)=O)CCOCC3)c2)cc1 | inactive | – | – | inactive | 9.69 µM (active) | inactive | – | inactive | –
26 | Oc1ccc(Nc2ccccc2)cc1 | inactive | inactive | inactive | inactive | – | – | inactive | – | –
27 | O=C(c1ccc(O)cc1)c1ccc(Cl)cc1 | 64.7 µM (active) | inactive | inactive | inactive | 49.6 µM (active) | inactive | – | – | –
28 | C1COCO1 | – | inactive | – | inactive | inactive | inactive | inactive | inactive | inactive
29 | CC[C@H](NC(=O)c1cc(F)ccc1NS(=O)(=O)c1cccc2cccnc12)c1ccccc1 | – | inactive | – | – | – | – | – | inactive | –
30 | O=C(CCC1CCN(Cc2ccccc2)CC1)c1ccc2c(c1)NCCCC2 | – | inactive | inactive | – | – | inactive | 18.8 µM (active) | – | –
31 | CCCCN(CCCC)C(=S)SSC(=S)N(CCCC)CCCC | – | inactive | inactive | – | – | inactive | – | – | –
32 | CC(=O)OCC(=O)[C@H]1CC[C@H]2[C@@H]3CCC4=CC(=O)CC[C@]4(C)[C@H]3CC[C@]12C | – | inactive | – | – | inactive | inactive | inactive | inactive | inactive
33 | Oc1cc(O)c(Cl)cc1Cl | – | inactive | – | inactive | inactive | inactive | inactive | inactive | inactive
